Here are results for eight compounds from PubChem BioAssay (Tox21).

Values without a mark were called inactive. Records with an inconclusive call do not appear. Activity calls are given as the source filed them. Unless noted, calls follow the shape of the dose curve; as a rule, active = well fitted curve in the direction sought with a large enough effect in the repeat runs; inconclusive = weak or mixed curves; inactive = no such curve, though single readings can be large; an effect the other way counts as inactive or inconclusive.

Test [1] is described as follows: qHTS assay to identify small molecule antagonists of the estrogen receptor alpha (ER-alpha) signaling pathway using the BG1 cell line in the presence of 0.1 nM 17-beta-estradiol - cell viability counter screen (AID 1259241). Also: nearly all actives have a fitted effect of over 40% in size. Also: potency is read from the fitted curve at half-maximal effect. The method, boiled down: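 In this screen, hormone-deprived VM7Luc4E2 cells were seeded at 4,000 per well, dosed with compound and 0.1 nM estradiol final, and incubated 22 hr at 37C and 5% CO2; fluorogenic live-cell protease signal reported viability.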
(qHTS replaces the single test concentration by a dilution series.)

The nature of test [2]: qHTS assay to identify small molecule antagonists of the androgen receptor (AR) signaling pathway using the MDA cell line in the presence of 0.5 nM R1881 - cell viability counter screen (AID 1259242). Also: nearly all actives have a fitted effect of over 45% in size. Also: potency is read from the fitted curve at half-maximal effect. In short, it runs like this: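 Steps: plate MDA-kb2 cells, rest 5 hr at 37C without CO2; pin in compounds in DMSO; add R1881 to 0.5 nM final; incubate 16 hr; add CellTiter-Fluor, 30 min; read fluorescence.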

For test [3], the target named is Estrogen receptor (Homo sapiens) (UniProt P03372). Briefly: qHTS assay to identify small molecule antagonists of the estrogen receptor alpha (ER-alpha) signaling pathway using the BG1 cell line in the presence of 0.1 nM 17-beta-estradiol (AID 1259244). Also: nearly all actives have a fitted effect of over 50% in size. Also: potency is read from the fitted curve at half-maximal effect. In short, it runs like this:
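Antagonist mode: compounds in DMSO are pinned onto VM7Luc4E2 reporter cells, 0.1 nM final 17beta-estradiol is added, and after 22 h at 37C luciferase luminescence is measured with ONE-Glo.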

The nature of test [4]: qHTS assay to identify small molecule HDAC inhibitors (AID 1259364).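 Also: wild-type HCT-116 cells with endogenous class I/II HDAC activity; top concentration of the series differs between compounds; nearly all actives have a fitted effect of over 45% in size.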 The method, boiled down:
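Cells (HCT-116, wild type) are seeded at 1,500 per well, incubated overnight, treated with compound in DMSO for 2 hr, then developed with HDAC-Glo I/II reagent for 30 min at room temperature.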

A short description of test [5]: qHTS assay to identify small molecule agonists of the sonic hedgehog signaling (Shh) pathway - cell viability counter screen (AID 1259366). Also: nearly all actives have a fitted effect of over 50% in size. Also: potency is read from the fitted curve at half-maximal effect. In short, it runs like this: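 In quantitative high-throughput format, 3T3 Gli1-Luc cells were exposed to compounds for 24hr and multiplexed for viability using CellTiter-Fluor, incubated 1hr at 37C before the fluorescence read.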

Test [6] in a line: qHTS assay to identify small molecule antagonists of the sonic hedgehog signaling (Shh) pathway - cell viability counter screen (AID 1259367). Also: nearly all actives have a fitted effect of over 55% in size. Also: potency is read from the fitted curve at half-maximal effect. The method, boiled down:
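Tox21 library chemicals were tested on a Gli1-Luc NIH/3T3 clone (2,000 cells/well) stimulated by conditioned medium; viability was quantified as fluorescence from CellTiter-Fluor reagent added at 23 hr.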

A short description of test [7]: qHTS assay to identify small molecule agonists of the sonic hedgehog signaling (Shh) pathway (AID 1259368; calls by dose curve;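 also: NIH/3T3-derived 3T3Gli1-Luc cells carrying a stable Gli1-driven firefly luciferase reporter; series mostly up to about 92 µM; nearly all actives have a fitted effect of over 15% in size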). The method, boiled down:
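Cells of a mouse NIH/3T3 clone stably expressing luciferase under the Gli1 transcriptional response element are exposed to test chemicals for 24 hr at 37 C. Pathway activation is detected as a rise in luminescence.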

Test [8] in a line: qHTS assay to identify small molecule antagonists of the sonic hedgehog signaling (Shh) pathway (AID 1259369; calls by dose curve; also: nearly all actives have a fitted effect of over 45% in size; also: potency is read from the fitted curve at half-maximal effect). In short, it runs like this:
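Cells are plated and held 4hr at 37 C, compounds (DMSO) are pinned in, conditioned medium is added to stimulate the pathway, and after 24hr luciferase reagent is added for 30min before luminescence is read.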

Test [9] in a line: qHTS assay to identify small molecule agonists of the androgen receptor (AR) signaling pathway in the presence of an antagonist - cell viability counter screen (AID 1259379). Also: nearly all actives have a fitted effect of over 25% in size. Also: potency is read from the fitted curve at half-maximal effect. The method, boiled down:
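Cytotoxicity is assessed by CellTiter-Fluor in MDA-kb2 cells carrying an MMTV-driven luciferase reporter. Cells receive 3.0uM nilutamide plus compounds at 15 concentrations and incubate 16 hr at 37C without CO2 before fluorescence reading.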

Test [10] is described as follows: qHTS assay to identify small molecule agonists of the estrogen receptor beta (ER-beta) signaling pathway - cell viability counter screen (AID 1259380). Also: nearly all actives have a fitted effect of over 30% in size. Also: potency is read from the fitted curve at half-maximal effect. The method, boiled down: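 Cytotoxicity is measured in parallel with the reporter screen: after 16 hr compound exposure at 37C and a 2 hr LiveBLAzer step, CellTiter-Glo is added to the same ER-beta-UAS-bla HEK293T wells and luminescence read after 30 min.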

Test [11] in a line: qHTS assay to identify small molecule antagonists of the estrogen receptor beta (ER-beta) signaling pathway - cell viability counter screen (AID 1259382). Also: nearly all actives have a fitted effect of over 55% in size. Also: potency is read from the fitted curve at half-maximal effect. In short, it runs like this:
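Cytotoxicity counter screen multiplexed with the beta-lactamase antagonist assay: GripTite HEK293T ER-beta-bla cells were treated 16 hr with test chemicals in the presence of 1nM 17-beta-estradiol, and viability was measured by CellTiter-Glo.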

In test [12] the target is Estrogen receptor (Homo sapiens) (UniProt P03372). Nature of the test: qHTS assay to identify small molecule agonists of the estrogen receptor alpha (ER-alpha) signaling pathway in the presence of an antagonist (AID 1259383; calls by dose curve; also: top concentration of the series differs between compounds; nearly all actives have a fitted effect of over 15% in size). The method, boiled down:
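Agonist-mode confirmation in the presence of the ER antagonist ICI-182,780 at 10.0nM final. Breast-derived VM7Luc4E2 reporter cells were exposed to compounds for 22hr, and ERE-driven luciferase was quantified by luminescence.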

For test [13], the target named is Thyrotropin receptor (Homo sapiens) (UniProt P16473). Briefly: qHTS assay to identify small molecule antagonists of the thyroid stimulating hormone receptor (TSHR) signaling pathway (AID 1259385; calls by dose curve; also: nearly all actives have a fitted effect of over 20% in size; also: potency is read from the fitted curve at half-maximal effect). The method, boiled down: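 TSHR-HEK293 cells (800/well) plated 18 h, then compounds with Ro20-1724 and TSH at 1.5 ng/mL final, 30 min at room temperature. cAMP quantified by HTRF (cAMP-d2/anti-cAMP-cryptate, 1 h); 15 concentrations in triplicate.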
Sequence of Thyrotropin receptor (Homo sapiens) (P16473 whole entry, looked up): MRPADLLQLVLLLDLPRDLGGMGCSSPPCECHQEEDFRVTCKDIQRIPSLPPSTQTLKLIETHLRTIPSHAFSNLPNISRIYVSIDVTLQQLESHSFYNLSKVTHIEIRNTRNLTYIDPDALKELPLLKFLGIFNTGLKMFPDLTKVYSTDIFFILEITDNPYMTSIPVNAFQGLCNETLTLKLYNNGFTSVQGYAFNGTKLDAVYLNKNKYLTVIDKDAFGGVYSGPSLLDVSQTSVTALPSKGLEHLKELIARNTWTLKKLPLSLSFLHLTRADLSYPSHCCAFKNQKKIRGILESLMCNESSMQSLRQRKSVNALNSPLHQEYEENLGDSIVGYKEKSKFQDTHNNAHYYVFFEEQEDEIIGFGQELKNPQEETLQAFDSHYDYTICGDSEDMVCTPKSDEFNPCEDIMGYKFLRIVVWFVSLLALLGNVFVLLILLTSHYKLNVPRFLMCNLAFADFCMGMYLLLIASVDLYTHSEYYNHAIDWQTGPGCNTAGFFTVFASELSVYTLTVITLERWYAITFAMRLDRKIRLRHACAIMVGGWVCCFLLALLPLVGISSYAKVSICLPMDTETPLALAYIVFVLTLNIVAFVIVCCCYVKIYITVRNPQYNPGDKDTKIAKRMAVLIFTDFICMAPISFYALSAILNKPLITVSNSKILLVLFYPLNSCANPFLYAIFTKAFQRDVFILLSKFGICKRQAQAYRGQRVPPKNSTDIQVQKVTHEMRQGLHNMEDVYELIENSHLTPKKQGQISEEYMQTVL

A short description of test [14]: qHTS assay to identify small molecule HDAC inhibitors - cell viability counter screen (AID 1259365). Also: series mostly up to about 92 µM; nearly all actives have a fitted effect of over 50% in size. In short, it runs like this: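 Measured quantity is CellTiter-Glo luminescence from wild-type HCT-116 cells after compound incubation of 2hr at 37C, 5% CO2; reagent developed 30min at room temperature.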
Test [15] concerns the target Estrogen receptor beta (Homo sapiens) (UniProt Q92731). Briefly: qHTS assay to identify small molecule agonists of the estrogen receptor beta (ER-beta) signaling pathway (AID 1259377; active = well fitted activation curve with a large enough effect in the signal ratio in the repeat runs, not every such curve was filed as active; the % refers to the signal ratio). The method, boiled down:
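Reporter cells (HEK293T, ER-beta-UAS-bla) receive compounds or DMSO after a 6 hr pre-incubation. They then incubate 16 hr at 37C/5% CO2, and fluorescence from LiveBLAzer B/G substrate is measured after 2 hours at room temperature.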

Test [16] is described as follows: qHTS assay to identify small molecule agonists or antagonists of the thyroid stimulating hormone receptor (TSHR) signaling pathway - wild type cell line counter screen (AID 1259384; calls by dose curve). In short, it runs like this:
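Wild-type Hek293 cells, 800/well, 18 h at 37C, then compound with Ro20-1724 for 30 min RT. cAMP by HTRF (cAMP-d2/anti-cAMP cryptate), 1 h RT, fluorescence read. 15 concentrations, triplicates.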

Test [17] is described as follows: qHTS assay to identify small molecule phospholipidosis (PLD) inducers (AID 1259344; active = well fitted curve in the direction sought with a large enough effect; an effect the other way counts as inactive or inconclusive; also: potency is read from the fitted curve at half-maximal effect). The method, boiled down:
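Image-based: LipidTOX Red pit count/intensity per well and per cell; HepG2, 24 h compound at 37 C, PFA fixation, Hoechst counterstain.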

The target of test [18] is Androgen receptor (Homo sapiens) (UniProt P10275). Briefly: qHTS assay to identify small molecule agonists of the androgen receptor (AR) signaling pathway in the presence of an antagonist (AID 1259381; calls by dose curve; also: nearly all actives have a fitted effect of over 15% in size). In short, it runs like this:
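Agonist-mode confirmation screen: human MDA-kb2 cells stably expressing luciferase under an MMTV promoter bearing AR and GR response elements, co-treated with 3.0uM nilutamide (final). Luminescence measured after 16hr compound incubation.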

The target of test [19] is Estrogen receptor beta (Homo sapiens) (UniProt Q92731). Nature of the test: qHTS assay to identify small molecule antagonists of the estrogen receptor beta (ER-beta) signaling pathway (AID 1259378; active = well fitted inhibition curve with a large enough effect in the signal ratio in the repeat runs, not every such curve was filed as active; the % refers to the signal ratio; also: potency is read from the fitted curve at half-maximal effect). In short, it runs like this: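 ER-beta-UAS-bla HEK293T cells in 2% charcoal-stripped FBS medium treated with compound plus 1nM final 17-beta-estradiol for 16 hr at 37C. Beta-lactamase reporter read by FRET substrate fluorescence after 2 hours at room temperature.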
Sequence of Estrogen receptor beta (Homo sapiens) (Q92731 whole entry, looked up): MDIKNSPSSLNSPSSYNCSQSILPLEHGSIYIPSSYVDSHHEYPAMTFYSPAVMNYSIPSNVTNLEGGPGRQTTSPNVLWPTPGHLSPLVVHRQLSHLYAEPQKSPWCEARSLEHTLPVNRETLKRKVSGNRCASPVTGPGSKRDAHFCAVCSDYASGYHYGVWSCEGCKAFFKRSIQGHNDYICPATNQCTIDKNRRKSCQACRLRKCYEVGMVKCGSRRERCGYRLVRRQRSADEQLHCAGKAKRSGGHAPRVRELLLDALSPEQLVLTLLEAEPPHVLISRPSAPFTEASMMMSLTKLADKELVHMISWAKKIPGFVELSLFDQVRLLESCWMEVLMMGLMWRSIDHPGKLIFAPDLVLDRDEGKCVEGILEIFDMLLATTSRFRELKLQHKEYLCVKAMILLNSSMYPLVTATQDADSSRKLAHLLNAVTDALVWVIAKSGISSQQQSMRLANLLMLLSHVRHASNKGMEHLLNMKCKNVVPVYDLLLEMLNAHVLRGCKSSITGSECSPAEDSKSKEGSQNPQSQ

Sequence of Estrogen receptor (Homo sapiens) (P03372 whole entry, looked up): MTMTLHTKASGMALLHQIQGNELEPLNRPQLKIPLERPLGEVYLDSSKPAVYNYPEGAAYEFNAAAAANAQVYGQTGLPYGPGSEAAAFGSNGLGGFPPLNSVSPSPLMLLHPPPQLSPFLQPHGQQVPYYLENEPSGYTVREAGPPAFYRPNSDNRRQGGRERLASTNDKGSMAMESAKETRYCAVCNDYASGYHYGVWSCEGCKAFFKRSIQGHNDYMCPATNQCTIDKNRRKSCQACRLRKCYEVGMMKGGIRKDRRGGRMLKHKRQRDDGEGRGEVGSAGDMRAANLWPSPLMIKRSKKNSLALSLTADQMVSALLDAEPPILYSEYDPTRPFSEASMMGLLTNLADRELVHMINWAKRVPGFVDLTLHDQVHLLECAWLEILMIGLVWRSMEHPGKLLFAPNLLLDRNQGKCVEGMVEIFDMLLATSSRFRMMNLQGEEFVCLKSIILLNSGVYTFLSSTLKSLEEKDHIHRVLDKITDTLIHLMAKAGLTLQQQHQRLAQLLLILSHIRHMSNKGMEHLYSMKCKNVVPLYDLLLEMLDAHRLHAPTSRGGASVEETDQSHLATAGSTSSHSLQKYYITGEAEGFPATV
Sequence of Androgen receptor (Homo sapiens) (P10275 whole entry, looked up): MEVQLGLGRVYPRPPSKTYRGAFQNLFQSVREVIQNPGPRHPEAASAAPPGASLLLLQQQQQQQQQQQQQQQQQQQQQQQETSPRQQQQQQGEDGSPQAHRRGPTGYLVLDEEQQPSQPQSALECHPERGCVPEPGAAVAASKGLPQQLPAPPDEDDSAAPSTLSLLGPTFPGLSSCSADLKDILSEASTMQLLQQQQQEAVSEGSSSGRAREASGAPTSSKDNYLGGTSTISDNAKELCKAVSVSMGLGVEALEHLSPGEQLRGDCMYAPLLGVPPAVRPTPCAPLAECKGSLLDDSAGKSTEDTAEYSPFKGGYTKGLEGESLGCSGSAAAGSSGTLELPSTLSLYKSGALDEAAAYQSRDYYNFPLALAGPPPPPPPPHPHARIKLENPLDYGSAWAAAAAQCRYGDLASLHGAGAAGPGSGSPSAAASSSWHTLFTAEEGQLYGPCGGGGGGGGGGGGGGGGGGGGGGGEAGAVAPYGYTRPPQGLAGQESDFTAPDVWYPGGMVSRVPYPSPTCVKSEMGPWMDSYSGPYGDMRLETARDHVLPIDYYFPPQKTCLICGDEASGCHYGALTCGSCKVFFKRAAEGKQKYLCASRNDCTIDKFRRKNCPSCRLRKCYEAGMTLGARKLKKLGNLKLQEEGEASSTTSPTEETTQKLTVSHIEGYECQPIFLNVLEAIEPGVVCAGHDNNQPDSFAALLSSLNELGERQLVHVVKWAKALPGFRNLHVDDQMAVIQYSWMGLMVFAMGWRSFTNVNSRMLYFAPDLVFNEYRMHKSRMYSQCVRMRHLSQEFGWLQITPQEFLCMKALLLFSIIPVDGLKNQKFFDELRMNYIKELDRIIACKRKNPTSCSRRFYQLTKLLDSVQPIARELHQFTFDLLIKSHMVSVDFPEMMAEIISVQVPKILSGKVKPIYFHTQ

As for `CCOC(=O)O[C@H](C)OC(=O)c1ccc2c(c1)cc(C(=O)NC1CCN(C(C)C)CC1)n2Cc1cc(-c2ccc(Cl)s2)on1`, the Potency in [1] was 64.1 µM (active); in test [2], 40.4 µM (active); in test [3], 64.1 µM (active); in test [5] it was 12.8 µM (active); in [6], 20.3 µM (active); in [8], 9.05 µM (active). The Potency in test [9] is 45.4 µM (active); in [10] it was 20.3 µM (active); in test [11] it was 22.7 µM (active); in test [13], 64.1 µM (active). In addition, the Potency result in test [4], in test [7] and in [12] was “inactive” in each case.

For the compound `NNc1nc(-c2ccccc2)cs1`, the Potency result in test [1], in [2], in test [3], in test [14], in test [5] and in [6] was “inactive” throughout. In addition, the Potency result in test [7], in test [8], in test [15] and in test [12] was “inactive” each time. In [10], the Potency was 25 µM (active). The result in [16] was inactive.

In the case of `CN(C)[C@@H]1C(=O)C(C(N)=O)=C(O)[C@@]2(O)C(=O)C3=C(O)c4c(O)ccc(Cl)c4[C@@H](O)[C@H]3C[C@@H]12`, the Potency result in test [1], in test [2], in test [17], in test [4], in test [14] and in test [6] was “inactive” each time. The Potency entry in [7], in [8], in [15], in test [9], in [10] and in [11] was “inactive” throughout. Moreover, the Potency result in [13] was “inactive”. The compound was classed as inactive in test [16].

Consider `O=C(NO)C1(NS(=O)(=O)c2ccc(Oc3ccc(F)cc3)cc2)CCOCC1`, for which the Potency entry in [1], in test [2], in test [4], in [14], in [5] and in test [6] was “inactive” in each case. Besides, the Potency result in test [7], in test [15], in test [10], in test [11] and in [12] was “inactive” each time. Moreover, the Potency in [3] is 61.1 µM (active). Moreover, the compound was classed as inactive in test [16].

For `CN1CCC(Nc2ncc3ncnc(Nc4ccc(F)c(Cl)c4)c3n2)CC1`, the Potency result in test [1], in test [2], in test [4], in test [14], in test [7] and in [9] was “inactive” in each case. Moreover, the Potency result in test [18] is “inactive”. The Potency is 11.2 µM (active) in [17]; 29.8 µM (active) in [5]; 6.68 µM (active) in test [8]; 11.9 µM (active) in test [10]; 29.8 µM (active) in test [13]. Also, the compound was called inactive in [16].

Consider `C[C@H]1[C@H]2CC[C@H]3[C@@H]4CC=C5C[C@@H](N(C)C)CC[C@]5(C)[C@H]4CC[C@]23CN1C`, for which the Potency result in [1], in [2], in test [17], in test [4], in test [14] and in test [5] was “inactive” throughout. Moreover, the Potency result in test [6], in [7], in test [8], in test [15], in test [19] and in test [10] was “inactive” in each case. Moreover, the Potency result in test [18], in test [11] and in [13] was “inactive” each time. Further, the result in test [16] was inactive.

`CCCCC(CC)COC(=O)c1ccccc1C(=O)O` (stereo not given): the Potency result in test [1], in test [2], in [17], in test [4], in [14] and in test [5] was “inactive” in each case. Further, the Potency result in test [6], in [7] and in test [9] was “inactive” in each case. In addition, the compound was called inactive in test [16].

With `O=c1c(-c2ccccc2)c1-c1ccccc1`, the Potency result in [1], in test [2], in test [17], in test [4], in test [14] and in test [7] was “inactive” in each case. Further, the Potency entry in test [10], in [11] and in test [12] was “inactive” throughout. Further, the Potency in test [5] is 13.3 µM (active); in [6], 11.9 µM (active); in test [8], 5.96 µM (active); in test [19], 10.6 µM (active). Also, the compound was classed as inactive in test [16].
